Assay outcomes as filed in PubChem.
CYP2C9 act – CYP2C9 (human) activation; P11712; recombinant CYP2C9, luciferin-H conversion, luminescence; active compounds read high; factor 1 = untreated enzyme, 0 = blocked; AID 1024; activation factor at 5 µM; actives 1.4% (n = 96,000);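 active = activation factor of 2 or more for CYP2C9 at a 5 µM dose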;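 note: 0 = sulfaphenazole-blocked wells and 1 = vehicle-only wells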
Target sequence (P11712 whole entry, looked up): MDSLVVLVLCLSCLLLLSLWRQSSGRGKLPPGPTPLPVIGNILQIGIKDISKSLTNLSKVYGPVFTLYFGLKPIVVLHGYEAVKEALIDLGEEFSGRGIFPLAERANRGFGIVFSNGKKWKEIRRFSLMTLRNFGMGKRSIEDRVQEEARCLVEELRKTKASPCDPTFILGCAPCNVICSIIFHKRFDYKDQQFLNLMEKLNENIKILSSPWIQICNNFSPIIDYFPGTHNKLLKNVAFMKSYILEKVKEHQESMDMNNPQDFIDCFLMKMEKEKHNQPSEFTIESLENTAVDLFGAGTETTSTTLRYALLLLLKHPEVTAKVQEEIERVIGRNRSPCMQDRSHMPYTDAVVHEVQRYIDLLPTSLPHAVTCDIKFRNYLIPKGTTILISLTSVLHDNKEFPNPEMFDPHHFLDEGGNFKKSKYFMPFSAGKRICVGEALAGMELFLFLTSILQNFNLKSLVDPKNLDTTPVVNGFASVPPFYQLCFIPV
CYP2C19 activ – cytochrome P450 2C19 (human) activation. P33261. recombinant CYP2C19, luciferin-H EGE luminescence; active compounds read high; 0 = fully inhibited enzyme, 1 = untreated enzyme. activation factor at 5 µM. 96,000 tested, under 10 active. AID 1025;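 active = activation factor of at least 2 at 5 µM in the primary screen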;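 note: 0 = wells with 2.5 mM tranylcypromine and 1 = vehicle-only wells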
CYP2C19 inh – human CYP2C19 inhibition | P33261 | CYP2C19 Supersomes, luciferin-H EGE luminescence, 30 min | inhibition, % at 5 µM | actives 21% (n = 96,000) | AID 778;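 active = CYP2C19 inhibition above a set limit at 5 µM in the primary screen, cut at about 50% in these data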;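 note: plate controls were negative control wells for no effect and 2.5 mM tranylcypromine positive control for full effect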
CYP2C9 inhib – human CYP2C9 inhibition | P11712 | CYP2C9 Supersomes, luciferin-H conversion, luminescence | inhibition, % at 5 µM | actives 20% (n = 96,000) | AID 777;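 active = blocking of liver enzyme CYP2C9 beyond about 50% at 5 µM, limit read from the data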
PLK1 PBD inh – blocks phosphopeptide binding to human Plk1 polo box domain; P53350; Plk1 PBD phosphopeptide binding, fluorescence polarization; inhibition, %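 (tested at about 20 µM)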; actives 0.13% (n = 97,000); in the data active = inhibition above about 34%, passing the limit was not always enough
PLK1 kinase inh – blocks human PLK1 kinase activity. inhibition, % at 10 µM. recombinant PLK1 kinase, TR-FRET peptide phosphorylation. actives 0.53% (n = 97,000). P53350;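 active = inhibition of 50% or more in the single-concentration screen; inactive = inhibition below 50%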;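 note: 0% = DMSO max control and 100% = H-89 dihydrochloride min control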
Active calls of the source: *; · = no result given. In the library only some 28% were active in any assay of this set; here they are far more common.

SMILES | CYP2C9 act | CYP2C19 activ | CYP2C19 inh | CYP2C9 inhib | PLK1 PBD inh | PLK1 kinase inh
CCOC(=O)N1CCC(NC(=O)c2ccc3c(c2)N(Cc2ccccc2)CCS3)CC1 | 0.1 | 0.1 | 85* | 92* | -7 | -14
CCn1c(=N)c(C(N)=O)cc2c(=O)n3cccc(C)c3nc21 | · | · | · | · | 6 | -11
Nc1c2c(nc3ccc(Br)cc13)N(c1ccccc1)CC2 | 0.1 | 0.1 | 89* | 87* | 21 | 39
Cc1cc(OCC(=O)N2CCCC2)ccc1Cl | 0.8 | 0.2 | 85* | 20 | · | ·
COc1cc(NC(=O)Cc2c(C(=O)O)[nH]c3ccccc23)cc(OC)c1OC | 0.8 | 0.8 | 20 | 23 | -26 | -10
CC(C)CCOC(=O)C1[C@H]2C(=O)N(Cc3cccs3)C[C@]23C=C[C@H]1O3 (stereo partly drawn) | 1 | 0.9 | 9 | -2 | 30 | -7
CCC(=O)Nc1c(OC(=O)CC)ccc2c(C)cc(=O)oc12 | · | · | · | · | 3 | -21
COc1cc(/C=N/n2c(SC)nnc(C(C)(C)C)c2=O)ccc1O | 0.6 | 0.7 | 31 | 38 | 7 | -1
Cc1nn(C)c(=O)n1-c1ccc(OCc2ccccc2)cc1 | 0.7 | 0.4 | 56* | 33 | 4 | -5
CCOC(=O)N1CCN(c2ncnc3c2[nH]c2ccc(F)cc23)CC1 | 0.5 | 0.4 | 60* | 49 | 15 | 0
Cc1ccc2c(c1)c1c3n2CCCN(Cc2ccccc2)C3CCC1 (stereo not drawn) | 0.7 | 0.4 | 61* | 32 | 11 | -11
Cc1c(Nc2cc(N3CCCCCC3)c3nonc3c2[N+](=O)[O-])c(=O)n(-c2ccccc2)n1C | 0.6 | 0.7 | 30 | 40 | -17 | 1
CCN1C(=O)c2cccc3c(S(=O)(=O)Nc4ncccc4C)ccc1c23 | 0.4 | 0.8 | 23 | 56* | -14 | -3
Cc1ccc(CN(CC(=O)N/N=C/c2ccco2)S(=O)(=O)c2ccc(C)cc2)cc1 | 0.1 | 0 | 100* | 90* | 24 | -16
O=C(CCl)Nc1ccccc1Sc1ccccc1 | 0.9 | 0.4 | 64* | 13 | -12 | -1
CC1(C)CC(=O)C2=C(C1)N(c1ccccc1)C(=O)CC2c1ccsc1 (stereo not drawn) | 0.7 | 0.1 | 88* | 26 | -16 | -9
O=c1[nH][nH]c(-c2ccccc2)c1C=Nc1cccc(Cl)c1 | 0.8 | 0.5 | 53* | 19 | 22 | 4
O=C(CN1CCN(c2ccccn2)CC1)Nc1cc(C(F)(F)F)ccc1Cl | 0.3 | 0.7 | 26 | 74* | 10 | -7
CCCn1cnc2sc(C(N)=O)c(C)c2c1=O | 0.8 | 0.9 | 12 | 18 | 2 | 7
C=CCOCCN1C(=O)C2C(c3ccccc3)C=CC(c3ccccc3)C2C1=O (stereo not drawn) | 0.6 | 0.3 | 66* | 40 | 1 | -12
CC(=O)Nc1ccc(SCC(=O)c2cc(C)n(CC(F)(F)F)c2C)cc1 | 0.4 | 0.1 | 93* | 58* | -24 | -20
O=C(OCCN1C(=O)CCC1=O)c1ccc(S(=O)(=O)N2CCCCC2)cc1 | 0.9 | 1 | -3 | 8 | 15 | -6
CC1CCCCN1C(=O)Cn1cc(C(=O)c2ccco2)c2ccccc21 (stereo not drawn) | 0.3 | 0.2 | 83* | 68* | 6 | 1
Cc1ccc(-c2nc3ccccc3s2)cc1S(=O)(=O)N1CCCC1 | 0.1 | 0.3 | 69* | 93* | 11 | -5
CCc1nc(SCC(=O)Nc2ccccc2C(=O)OC)n[nH]1 | 1.6 | 0.6 | 36 | -59 | 11 | 0
SMILES | CYP2C9 act | CYP2C19 activ | CYP2C19 inh | CYP2C9 inhib | PLK1 PBD inh | PLK1 kinase inh
CN(Cc1nc(-c2ccccn2)no1)S(=O)(=O)c1ccc(Cl)cc1 | 0.9 | 0.8 | 22 | 14 | -7 | -13
CCOC(=O)c1cc2ccc(OC(=O)c3ccco3)cc2oc1=O | 1 | 1.1 | -6 | 0 | -23 | -18
Cc1ccc(C(C(=O)NC2CCCC2)N(Cc2cccs2)C(=O)c2csnn2)o1 (stereo not drawn) | · | · | · | · | -4 | -2
CCOc1ccc(C(=O)NCC(=O)OCC(=O)N2CCC(C)CC2)cc1 | 0.9 | 0.9 | 12 | 13 | -45 | -7
O=C(c1ccc(CN2CCc3ccccc3C2)cc1)N1CCN(c2ccc(F)cc2)CC1 | · | · | · | · | -8 | -9
CCCCN(C)C(=O)c1cn(CC)c2ccc(S(=O)(=O)N(C)C)cc2c1=O | 1 | 1 | -2 | 3 | 0 | 59*
c1ccc(CN2CCC(Nc3nc(-c4ccccc4)nc4ccccc34)CC2)cc1 | 0.1 | 0.4 | 61* | 86* | -17 | -8
Cc1ccccc1NS(=O)(=O)c1ccc2[nH]cc(C(=O)N(C)Cc3ccco3)c(=O)c2c1 | 0.8 | 0.9 | 14 | 25 | -6 | -10
COc1cc(N2CCOCC2)ncn1 | 1.2 | 1.2 | -19 | -22 | -14 | -6
Cc1ccc(C(CC(=O)N2CCOCC2)c2ccco2)cc1 (stereo not drawn) | 0.8 | 0.2 | 84* | 22 | 7 | -5
CC(C)CSc1nc2ccccc2c(=O)[nH]1 | 0.6 | 0.7 | 29 | 39 | -8 | -3
CCOc1ccc(-n2c(=O)c3c4c(sc3n(CC(=O)NCc3ccco3)c2=O)CCC4)cc1 | 0.8 | 1 | 2 | 18 | 20 | -16
CCc1ccc(CCC(=O)Nc2ccc(C(C)=O)cc2)o1 | · | · | · | · | -4 | -12
Cc1ccccc1CSc1nnc(-c2ccco2)n1Cc1ccco1 | 0.9 | 0.3 | 66* | 10 | 0 | -3
CCOC(=O)c1c(C)c(C(=O)N2CCc3ccccc3C2)c(C)n1CC | 0.6 | 0.1 | 86* | 45 | -16 | 2
O=C(Nc1ccc(Oc2ccc(NC(=O)C3CCCO3)cc2)cc1)C1CCCO1 (stereo not drawn) | 0.5 | 0.7 | 26 | 54* | · | ·
Cc1cc(O)c(-c2n[nH]c3c2C(c2cccc(O)c2)N(Cc2cccnc2)C3=O)cc1Cl (stereo not drawn) | 0.3 | 0.8 | 25 | 67* | -14 | -15
Cc1ccc(C)c(NC(=S)NCCN2CCOCC2)c1 | · | · | · | · | 0 | -10
Cc1ccc(Oc2ccccc2/C=C2\SC(=O)N(C)C2=O)cc1 | 0.7 | 0.5 | 51* | 32 | -27 | 4
CCOC(=O)c1ccc(Oc2cc(C)nc(SC)n2)cc1 | 0.9 | 0.8 | 15 | 9 | 12 | -7
O=C(NC1CC1)C1CCN(Cc2cnn(-c3ccccc3)c2-n2cccc2)CC1 | 0.9 | 0.9 | 9 | 8 | -11 | -4
Fc1ccc(-c2nnc(-n3nnc4ccccc43)c3ccccc23)cc1 | · | · | · | · | 6 | -7
CC(=O)NCCn1c(SCC(=O)NCCC(C)C)nc2ccccc2c1=O | 0.9 | 0.3 | 69* | 11 | 15 | -8
Cc1ccccc1Nc1nc(CSc2nnc(-c3ccoc3C)n2C)cs1 | 0.1 | 0.1 | 86* | 88* | -28 | 1
